Hits are enriched below; roughly 1.5% of the tested compounds scored in any of these assays.
3CLpro inhibitor: SARS-CoV 3CLpro protease inhibition. P0C6X7. recombinant SARS-CoV 3CLpro, quenched FRET peptide cleavage. inhibition, % at 6 µM. 290,000 compounds, 0.14% hits. AID 1706; in the data active = inhibition above about 12%
PrP 5UTR inh: inhibition of PrP 5' UTR reporter expression | inhibition, % (test concentration not listed) | cell-based PrP 5' UTR mRNA reporter, plate reader | 340,000 compounds, 0.35% hits; in the data active = inhibition above about 52%; also: 0 = median of the neutral control wells
DUSP3 inh: blocks human VHR1 dual specificity phosphatase; 290,000 compounds, 0.52% hits; recombinant VHR phosphatase, pNPP absorbance; inhibition, % at 13.3 µM; in the data active = inhibition above about 50%
Target sequence (P51452 whole entry, looked up): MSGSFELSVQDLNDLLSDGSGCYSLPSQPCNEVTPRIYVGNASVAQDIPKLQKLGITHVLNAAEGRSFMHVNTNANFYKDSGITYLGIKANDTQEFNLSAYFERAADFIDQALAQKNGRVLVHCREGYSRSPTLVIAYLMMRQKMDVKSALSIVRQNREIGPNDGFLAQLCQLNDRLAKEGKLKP
MazEF act: activators of E. coli MazEF toxin-antitoxin RNase | P0AE70 | FAM/BHQ RNA-DNA oligo cleavage fluorescence, 5 h | activation, % at 20 µM | 350,000 compounds, 0.32% hits | AID 504720; in the data active = activation above about 50%
Target sequence (P0AE70 whole entry, looked up): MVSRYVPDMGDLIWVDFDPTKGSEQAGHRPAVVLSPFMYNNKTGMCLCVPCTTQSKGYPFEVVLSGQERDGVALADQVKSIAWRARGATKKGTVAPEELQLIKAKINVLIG
PrPC surface inh: cell surface PrPC inhibition, primary TR-FRET screen; P04156; TR-FRET read-out; inhibition, % at 13.8 µM; 370,000 compounds, 0.43% hits; in the data active = inhibition above about 24%; also: 0% = median of the test wells and 100% = reference compound wells
Mtb hypoxia inh: inhibitors of hypoxia-regulated fluorescent reporter in Mycobacterium tuberculosis. fluorescence inhibition, % (concentration not given with the values). 300,000 compounds, 0.1% hits. M. tuberculosis hypoxia-regulated fluorescent reporter, fluorescence; in the data active = fluorescence inhibition mostly above about 23%, no sharp cut-off; inactive = mostly below about 17%
PrP 5UTR single: prion 5' UTR mRNA inhibition, cherry-pick retest. shares compounds with PrP 5UTR inh. cell-based prion protein 5' UTR reporter, plate reader. inhibition, % at 2.5 µM. 1,100 compounds, 48% hits; in the data active = inhibition above about 54%; inconclusive = no clear call, values can overlap the other calls
* hit, by the source's call; i = inactive; ? = inconclusive; · = no result shown.

SMILES	3CLpro inhibitor	PrP 5UTR inh	DUSP3 inh	MazEF act	PrPC surface inh	Mtb hypoxia inh	PrP 5UTR single
O=C(NN=Cc1c[nH]c2ccccc12)c1cc(Cl)ccc1O	·	·	·	·	·	-7	·
O=C(NN=Cc1cccc(O)c1)c1cc2c(ccc3ccccc32)o1	·	·	·	·	·	2	·
O=C(Nc1ccc(-c2nc3cccnc3s2)cc1)C1CCCO1 (stereo unspecified)	-3	62*	4	11	-5	-4	65*
CCOC(=O)C1(CC)Oc2ccccc2C(c2ccc(OC)cc2)=C1C(=O)OC (stereo unspecified)	·	71*	·	-8	10	-4	-7
CCCc1cc(=O)oc2c(CN(CC)CC)c(O)c(Cl)cc12	3	-2	-6	2	0	18	·
CC(=NNc1ccc2nncn2n1)c1ccc(Br)s1	·	·	·	·	·	9	·
COC(=O)C1=C(c2ccccc2)CC2CCC1N2C(=O)NC1CCCCC1 (stereo unspecified)	·	·	·	·	·	-3	·
COCc1cc(C)nc(OCC(=O)NN=Cc2ccccc2O)c1C#N	·	·	·	·	·	-1	·
O=S(=O)(NN=C1CCCCC1)c1ccccc1	1	-9	0	17	-12	-2	·
Cc1ccc(C(=O)Nc2ncc([N+](=O)[O-])s2)cc1	1	71*	-16	-5	-5	18	73*
O=C(Nc1nccs1)c1cc2c(s1)CCCCC2	3	64*	0	3	4	-2	72*
CC(=NNC(=O)C1COc2ccccc2O1)c1ccccn1 (stereo unspecified)	·	·	·	·	·	-4	·
CC(CCC(C)C)=NNC(=S)NCc1ccccc1	·	·	·	·	·	9	·
CCN(CC)C(=O)CSc1nc2ccccc2c(=O)n1CCC(=O)N1CCN(c2ccccc2)CC1	-1	56*	16	3	-2	10	1
COC(=O)c1ccc(Cn2cc(/C=C\[N+](=O)[O-])c3ccccc32)o1	4	52*	4	11	-7	10	-20
N=C(N)SCCc1cccc(CCSC(=N)N)c1	·	71*	·	3	-3	4	-21
Cc1ccoc1C(=O)Nc1ccc(CC(=O)O)cc1	0	64*	9	-3	-5	-17	53*
C=CC[n+]1c(-c2ccc(C)cc2)csc1Nc1ccc(NC(C)=O)cc1	3	71*	2	3	17	4	59*
CC(CC(=O)Nc1cccc(Cl)c1Cl)=NNC(=O)c1ccccc1C	·	·	·	·	·	-2	·
O=C(NCCc1ccccc1)c1ccc2c(=O)[nH]c3c(C(=O)NCC4CCCO4)sc(=S)n3c2c1 (stereo unspecified)	2	0	1	11	0	·	·
COc1ccc(/C=N/Nc2nnc(C)n2N)cc1OC	-3	76*	3	4	-10	·	-8
CN(C)CCNc1ccc2ncn3c4ccc(O)cc4c(=O)c1c23	·	93*	·	-381	-18	·	60*
O=[N+]([O-])c1ccc(NCCNS(=O)(=O)c2ccccc2)cc1	3	-27	16	4	-9	8	·
Clc1ccccc1N=Nc1ccccn1	·	68*	·	-111	-9	·	-22
CNc1nc2c(C)cccn2c(=O)c1C=NCc1ccccc1	-2	78*	40	12	-2	-77	4
SMILES	3CLpro inhibitor	PrP 5UTR inh	DUSP3 inh	MazEF act	PrPC surface inh	Mtb hypoxia inh	PrP 5UTR single
CN(C(=O)OC(C)(C)C)c1ccc(-c2nc3ccccc3s2)cc1	·	90*	·	2	-8	-11	88*
COc1cc2c(c(OC)c1OC)-c1ccc(SC)c(=O)cc1C(NC(=O)c1ccccc1)CC2 (stereo unspecified)	·	56*	·	5	-3	·	83*
COc1ccc(-c2cn[nH]c2-c2ccc(OCc3ccc(F)cc3)cc2O)cc1OC	1	-24	-14	5	9	2	·
CCCN1C=CC(=C2C(=O)c3ccccc3C2=O)C=C1	-5	93*	-8	2	-44	3	96*
CCOc1ccc(C(=O)c2cc([N+](=O)[O-])ccc2N2CCOCC2)cc1	0	58*	0	5	-3	4	72*
Cn1c(=N)n(CC(=O)c2ccc(Cl)c(Cl)c2)c2ccccc21	0	61*	20	19	1	·	12
CCSc1n[nH]c(=S)s1	4	77*	-1	8	-4	17	-3
Cc1cc2cc(CNC(=O)COc3ccccc3)ccc2n1C	2	-19	21	-5	20	-2	·
COc1cc(/C=C(/C#N)c2nc3ccccc3[nH]2)ccc1OCC(=O)Nc1ccccc1C	4	-8	27	6	2	2	·
Cc1ccc(Nc2nc(-c3c(C)nc4ncccn34)cs2)cc1	1	67*	10	19	-11	8	89*
O=C(NN=Cc1ccco1)c1cc(-c2ccccc2)n[nH]1	·	·	·	·	·	12	·
CCOC(=O)c1cnn(-c2ccccc2)c1NC(=O)CN1CCOCC1	1	74*	-8	2	4	-5	-50
O=C(NN=C1CCCc2oc(C(=O)O)cc21)c1ccccc1	·	·	·	·	·	5	·
O=C(CSc1ncn[nH]1)Nc1ncc(C(F)(F)F)cc1Cl	4	75*	14	4	1	·	-11
COC(=O)c1ccccc1NC(=O)C1CCCCC1C(=O)O (stereo unspecified)	5	1	-9	-3	-1	5	·
COC(=O)C1=C(c2cccc(C#N)c2)CC2CCC1N2C(=O)N1CCCC1 (stereo unspecified)	·	·	·	·	·	10	·
Cc1ccsc1C=NNC(=O)c1cc(C(C)(C)C)[nH]n1	·	·	·	·	·	2	·
COc1cccc(C(=O)Oc2cc3c4c(c2)C(C)=CC(C)(C)N4C(=O)C3=O)c1	1	-18	29	-2	-25	10	·
N#Cc1ccc(N2C(=O)[C@@H]3C(C(=O)c4cnccn4)=NN[C@@H]3C2=O)cc1	5	·	20	-67	-7	-4	·
COc1ccc(OC)c(-c2nnc3n2N=C(c2ccc(OC)c(OC)c2)CS3)c1	·	56*	·	4	24	1	83*
CCOC(=O)c1c(C)[nH]c(C2=NNC(=NC3CC3)SC2)c1C	0	71*	-21	7	·	5	54*
COc1ccc(N=Nc2ccc3ccccc3c2)c(O)c1	2	4	-6	44	-15	15	·
COc1c(C)cc(C(=O)C2CCCN(C(=O)c3ccc4[nH]ccc4c3)C2)cc1C (stereo unspecified)	3	78*	16	4	-3	1	0
Cc1ccc(C(=O)Nc2ncc(Cc3ccc(SC(F)F)cc3)s2)cc1	-3	62*	13	-3	5	14	89*
COC(=O)c1c(N=CN(C)C)sc2c1CCN(c1ncc(C(F)(F)F)cc1Cl)C2	·	·	·	·	·	10	·
COc1cc2cc(C(=O)N3CC(COS(C)(=O)=O)c4ccc(O)cc43)[nH]c2c(OC)c1OC (stereo unspecified)	·	97*	·	9	·	·	97*
COc1cc(C=NNC(=O)c2cc3ccccc3[nH]2)ccc1O	·	·	·	·	·	15	·
CC(=O)NC(=S)Nc1ccc(NC(=O)COc2ccc(C(C)C)cc2)cc1	7	-26	-14	-1	9	5	·

Assay outcomes (PubChem BioAssay)
